Source: PubChem BioAssay AID652099 (National Center for Advancing Translational Sciences (NCATS), 2013)
Activity calls are given as the source filed them.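 Rule for the calls: active = Gaucher patient macrophages show a phagocytic index close to or matching that of healthy macrophages; inactive = the rest.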

Experiment: Extended Characterization of Activators of N370S glucocerebrosidase as a Potential Chaperone Treatment of Gaucher Disease: Phagocytosis Index
Settings: Gaucher iPSC macrophages, phagocytosis of fluorescent E. coli particles
Description: Glucocerebrosidase (GCase) catalyzes the hydrolysis of beta-glucocerebroside (GC) to glucose and ceramide in lysosomes. Mutations in the glucocerebrosidase gene result in Gaucher disease, an autosomal recessive lysosomal storage disorder. Many of the mutations encountered in patients with Gaucher disease are missense alterations that may cause misfolding, decreased stability and/or mistrafficking of this lysosomal protein. […] These inhibitors include iminosugar analogs and other inhibitors that were discovered as part of previous work. However, the enhancement of enzyme activity by the chaperone action of an enzyme inhibitor must be balanced against the direct inhibition of the enzyme. […] In this extended characterization of our probe, we have further characterized the activity of probes in relevant models of Gaucher disease. This assay examine phagocytosis in patient-derived macrophages following compound incubation. NIH Chemical Genomics Center [NCGC] NIH Molecular Libraries Probe Production Centers Network [MLPCN] MLPCN Grant: MH086442 Assay Submitter (PI): Ellen Sidransky, NHGRI
HMacs and iMacs, plated in black 96-well clear bottom plates, were treated, washed and incubated for 2 hrs with 100 µl of fluorescein-labeled E. coli BioParticles (Vybrant Phagocytosis Assay, Invitrogen).

SMILES | outcome
C#Cc1ccc(NC(=O)c2cnn3c(C)cc(C)nc23)cc1 | active; similar to control
